Assay outcomes: PubChem BioAssay, National Center for Advancing Translational Sciences (NCATS)
aSyn yeast inh: qHTS of alpha-syn Inhibitors | Potency, µM (doses to about 46.1 µM), inactives show at the highest dose growth rescue (activation), usual class: activators | Yeast expressing alpha-synuclein, growth rescue, BacTiter-Glo, 24 h | 370,000 tested, 0.14% active; further: % of control where 0% means no effect; nearly all actives have a fitted effect of over 65% in size
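Screening used galactose-induced yeast with toxic alpha-synuclein levels, exposed to compound for 24 hr at 30 deg C. Cell growth, read with BacTiter-Glo luminescence, gave the measured signal.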
TDP43 rescue: qHTS of TDP-43 Inhibitors | 410,000 tested, 1.8% active | TDP-43 expressing yeast growth rescue, BacTiter-Glo, 24 h | AID 652104, 2013 | Potency, µM (doses to about 46.1 µM), inactives show top-dose growth rescue (activation), most hits filed as activators; further: % of control where 0% means no effect; nearly all actives have a fitted effect of over 50% in size
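Readout is BacTiter-Glo luminescence of cell growth, so inhibitors register as activators. TDP-43-expressing yeast at OD600=0.02 in galactose medium, after raffinose pregrowth to mid-log, were incubated with compound for 24 hr at 30 deg C.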
Abeta rescue: qHTS for compounds that reverse cellular toxicity of Amyloid beta (A-beta) peptide in yeast: Primary Screen; yeast expressing A-beta42, growth rescue, OD600, 48 h; response scale: 0% DMSO, 100% iron-clioquinol control; Potency, µM (titrated, usually from 46.1 µM), actives largely listed as activators; 410,000 tested, 0.063% active; further: nearly all actives have a fitted effect of over 55% in size
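Yeast growth medium received pinned compounds, then yeast cells expressing toxic A-beta were added; plates incubated at 30 C for 48 hr. Growth read as absorbance at 600 nm, normalized to DMSO and equimolar FeCl3 plus clioquinol controls.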
FUS suppressor: qHTS for Suppressors of FUS Proteinopathy: Primary screen using FUS-linked yeast assay; S. cerevisiae FUS-expressing, growth rescue, OD600, 24 h; Potency, µM (top dose mostly 76.6 µM), usual class: activators; 390,000 tested, 0.24% active;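 further: plate controls were DMSO vehicle for no effect and reference control for full effect; nearly all actives have a fitted effect of over 55% in size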
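FUS-expressing yeast, raffinose-pregrown, induced in 2% galactose minimal medium at OD 0.005; compounds in a dilution series, 24hr at 30C. Growth restoration read as absorbance at 600 nm. CP55940 positive control, DMSO negative.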
* marks the source's active call; other numbers are inactive results; i = inactive; ? = inconclusive; / = no result shown. The list is not random: actives were taken first. Their share in the collection is about 2.1%. The call rests on the fitted dose curve; in most records, active means well fitted curve in the direction sought with a large enough effect; inconclusive means small, poorly fitted or top-dose-only effect, or another doubt; inactive means no such curve, though single readings can be large; an effect the other way counts as inactive or inconclusive. Potency means the concentration at half of the fitted maximal effect.

SMILES | aSyn yeast inh | TDP43 rescue | Abeta rescue | FUS suppressor
COC(=O)[C@]12C[C@H](CC(=O)N3CCSCC3)C(=O)N(Cc3ccco3)C1=C[C@H](C(C)(C)C)O[C@@H]2C | / | / | / | i
O=C(Cn1ncc2c1-c1ccccc1OC2)Nc1nc2ccccc2s1 | -8% | 14µM* | i | i
COCCn1c(SCc2ccc(F)cc2)nc2ccccc2c1=O | 9% | 18µM* | i | i
C=C(C)Cn1c(=S)[nH]c2ccccc2c1=O | 5% | 13µM* | i | i
CN1OC[C@@H]2CN(C(=S)NCCc3ccccc3)[C@H](c3ccccc3Br)C[C@@H]21 | 0% | 13µM* | i | i
COc1ccccc1NC(=O)Nc1nn(C)c2cccc(N(C)C)c12 | -42% | 20µM* | i | ?
COc1ccc(N2CCN(C(=O)CCC(=O)N3CCOc4ccc(Cl)cc43)CC2)cc1 | 10% | 16µM* | i | i
S=C(NCc1ccccn1)Nc1ccc(Cl)cc1Cl | -16% | 11µM* | i | i
O=C(COC(=O)C1CCN(c2ccc(C(F)(F)F)cn2)CC1)NCc1ccccc1 | 0% | 22µM* | i | i
CCOc1ccc(NC(=O)CN(c2cccc(C(F)(F)F)c2)S(C)(=O)=O)cc1 | 4% | 13µM* | i | i
Cc1cccc(Oc2nc3ccccn3c(=O)c2/C=C(\C#N)c2nc3ccccc3s2)c1C | / | 20% | i | i
Cc1cccc(-c2nc(C)c(CCNC(=O)c3cccs3)s2)c1 | -22% | 16µM* | i | i
CCOC(=O)Cn1cc(C(=O)c2cccs2)c2ccccc21 | -1% | 18µM* | i | i
C=CCOc1c(Cl)cc(/C=N/O)cc1OC | -6% | -4% | i | i
CCOc1nc(Nc2ccc(OC)c(Cl)c2)nc(OCC)n1 | 2% | 14µM* | i | i
CCc1nc(Nc2cc(OC)ccc2OC)c2oc3ccccc3c2n1 | -10% | 0% | i | i
NNc1nc2ccc(F)cc2s1 | 0% | -10% | i | /
NC(=O)/C(=N\OC(=O)c1ccco1)c1nc(-c2ccc(Br)cc2)cs1 | -10% | 16µM* | i | /
C/C(=N/OC(=O)c1ccccc1Br)c1ccc(C)cc1 | -18% | 14µM* | i | i
Cc1ccccc1CN1CCCCC(NC(=O)c2ccc(N(C)C)cc2)C1=O (configuration not stated) | / | / | / | i
COc1ccc(CN2C(=O)c3ccnn3CC2(C)c2nnnn2-c2c(C)cccc2C)cc1 (configuration not stated) | / | / | / | i
CC(C)(C)OC(=O)n1ccc2ccc(-c3ccc4cc[nH]c4c3)cc21 | / | / | / | i
Cc1cc(C)c(S(=O)(=O)c2ccc(Cl)cc2)c(Cl)n1 | -71% | ? | i | i
Cc1ccc2c(c1)CCCN2C(=O)c1cnn2c1NC(=C1CC1)C=C2C(F)F | -1% | / | / | /
Cc1cccc(N2CCN(C(=O)c3oc(=O)c4ccccc4c3-c3ccccc3)CC2C)c1 (configuration not stated) | / | 13µM* | i | ?
CC1CCCC(NC(=O)CSc2ncnc3ccccc23)C1C (configuration not stated) | 2% | 14µM* | i | i
O=C(CCc1ccccc1)NNC(=S)NC(=O)c1ccc(Cl)cc1 | 13µM* | 14µM* | ? | i
CC1CCN(c2ccccc2NC(=S)NC(=O)c2cccs2)CC1 | 1% | 12% | i | i
C#CCOCCOCCOCCNc1nc(N2CCN(C(=O)CCCCCCCCCCNC(=O)Cn3cc(C[C@@H](C)O)nn3)CC2)nc(N2CCN(C(=O)CCCCCCCCCCNC(=O)[C@H](CCCCN)n3cc(C[C@@H](C)CC)nn3)CC2)n1 | -52% | -5% | i | 10µM*
